This note sets out measurements from PubChem BioAssay (NCATS).

Records with an inconclusive call do not appear. Activity calls are given as the source filed them. Unless noted, calls come from the whole dose curve; as a rule, active = well fitted curve in the direction sought with a large enough effect; inconclusive = small, poorly fitted or top-dose-only effect, or another doubt; inactive = no such curve, though single readings can be large; an effect the other way counts as inactive or inconclusive. Where a SMILES comes first, the peptide text is derived from it. [ ]: non-standard residue; d: D form. The star is where a group is joined. Benzoyl(4-tBu) = CC(C)(C)c1ccc(C(=O)*)cc1; Lys(Et2) = CCN(CC)CCCC[C@H](N)C(=O)O

Test [1] can be described thus: qHTS to identify inhibitors of the type 1 interferon - major histocompatibility complex class I in skeletal muscle: primary screen against the NCATS Mechanism Interrogation Plate v5.0 (MIPE) Libary (AID 1347411). Note: nearly all actives have a fitted effect of over 65% in size. Note: potency is the fitted concentration of half-maximal effect. In a few lines:
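Luminescence from HiBiT-tagged endogenous HLA-B*08:01 served as the MHC class I read-out. CRISPR-engineered C25cl48 human myoblasts received 4.0 ng/ml IFN-beta plus compound for 24 hrs, with an 11-point, 1:3 series topping at 46 uM final.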
Background: qHTS replaces the single test concentration by a dilution series.

Test [2] can be described thus: Primary qHTS for inhibitors of nuclear receptor binding SET domain protein 2 (NSD2) in an isogenic RCH-ACV NSD2 p.E1099K mutant (9B) (AID 1645876). Note: nearly all actives have a fitted effect of over 70% in size. Note: potency is the fitted concentration of half-maximal effect.
A short description of test [3]: Primary qHTS for inhibitors of nuclear receptor binding SET domain protein 2 (NSD2) in an RCH-ACV wild type WT cells (2C) (AID 1645877). Note: nearly all actives have a fitted effect of over 70% in size. Note: potency is the fitted concentration of half-maximal effect.
Test [4] has as its target Glutathione peroxidase 1 (Homo sapiens) (UniProt P07203). Kind of test: Primary qHTS Assay for Inhibitors of Recombinant Selenoprotein Glutathione Peroxidase 1 (GPX1) (AID 1845191). Note: nearly all actives have a fitted effect of over 65% in size. An outline of the steps:
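Recombinant GPX1 (10 nM final) was preincubated with compound for 30 min at room temperature, then reacted with 1 mM GSH, 0.5 mM CHP, 0.5 mM NADPH and 100 nM glutathione reductase; NADPH fluorescence (340/450 nm) was read at 0 and 15 min.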

Test [5] has as its target Phospholipid hydroperoxide glutathione peroxidase GPX4 (Homo sapiens) (UniProt P36969). Briefly: Primary qHTS Assay for Inhibitors of Recombinant Selenoprotein Glutathione Peroxidase 4 (GPX4) (AID 1845192). Note: nearly all actives have a fitted effect of over 65% in size. To be noted: outcome: dose series up to 50 µM unless noted. An outline of the steps:
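GR-coupled readout: 100 nM GR, 1 mM GSH, 0.5 mM NADPH; NADPH fluorescence (ex 340/em 450 nm) read at t=0 and after 15 min RT. GPX4 200 nM, preincubated 30 min with compound; substrate 0.5 mM CHP.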

Test [6] in a line: qHTS drug screen for cell cycle checkpoint inhibitors in PARPi-resistant BRCA-mutant ovarian cancer cell lines. (AID 1963452; calls by dose curve). To be noted: PEO1/OlaR viability, CellTiter-Glo luminescence, 96 h, stronger effect = lower value. In a few lines: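 PEO1, PEO4 and PEO1/OlaR ovarian cancer cells, 600 per well, exposed 96 h at 37C to a dilution series. Viability read by CellTiter-Glo luminescence, normalized to DMSO and empty wells; activity summarized as Z-AUC.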

The mark [7] stands for this setting: measured here: PEO1 parental Z-AUC.

Phospholipid hydroperoxide glutathione peroxidase GPX4 (Homo sapiens), sequence (P36969 whole entry, looked up): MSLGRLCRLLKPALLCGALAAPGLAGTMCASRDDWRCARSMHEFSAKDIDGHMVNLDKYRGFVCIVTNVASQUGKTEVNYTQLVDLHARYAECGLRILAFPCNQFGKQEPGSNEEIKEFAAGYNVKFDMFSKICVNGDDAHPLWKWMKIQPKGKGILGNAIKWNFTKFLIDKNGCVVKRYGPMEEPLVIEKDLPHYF
Glutathione peroxidase 1 (Homo sapiens), sequence (P07203 whole entry, looked up): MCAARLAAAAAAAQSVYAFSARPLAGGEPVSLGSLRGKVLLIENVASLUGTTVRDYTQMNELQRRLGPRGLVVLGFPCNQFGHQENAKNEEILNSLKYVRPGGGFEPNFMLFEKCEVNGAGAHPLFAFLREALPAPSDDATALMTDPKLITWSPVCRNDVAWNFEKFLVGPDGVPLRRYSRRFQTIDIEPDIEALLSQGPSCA

In the case of `COc1ccc(C(=O)N2CCN(C(=O)/C=C/c3ccc(Br)cc3)CC2)cc1`, the Potency entry in test [1], in test [2], in test [3], in test [4] and in test [5] was “inactive” throughout. For the same compound, the Z-AUC in test [6] is 1.19 (inactive); in test [6] (setting [7]), 1.01; in test [6] (measured here: PEO4 Z-AUC) it was 1.05.
As to `CC1(C)S[C@H]2[C@H](NC(=O)[C@@H](N)c3ccc(O)cc3)C(=O)N2[C@H]1C(=O)O`, the Potency entry in test [1], in test [2], in test [3], in test [4] and in test [5] was “inactive” each time. In addition, the Z-AUC in test [6] was -0.122 (inactive); in test [6] (setting [7]), 0.11; in test [6] (measured here: PEO4 Z-AUC) it was 0.161.
On to `CC(=O)N1CCN(c2ccc(NC(=O)Cc3cnc(-c4ccnc(F)c4)c(C)c3)nc2)CC1`, for which the Potency result in test [1], in test [2], in test [3], in test [4] and in test [5] was “inactive” in each case. Moreover, the results for the Z-AUC in test [6], in test [6] (setting [7]) and in test [6] (measured here: PEO4 Z-AUC) were 1.31 (inactive), 1.23 and 0.947, respectively.
Turning to `Cc1c(NC(=O)c2cc(C(N)=O)nc3cc(F)ccc23)c(C(F)(F)F)nn1Cc1ccc(C(C)(C)C)cc1`, the Potency result in test [1], in test [2], in test [3], in test [4] and in test [5] was “inactive” each time. Also, the Z-AUC in test [6] is -0.453 (inactive); in test [6] (setting [7]), -0.106; in test [6] (measured here: PEO4 Z-AUC), 0.0379.
As to `C[C@@]1(c2ncncc2F)NC(=O)c2cc(-c3cn[nH]c3)ccc21`, the Potency in test [1] is 20.8 µM (active); in test [2], 14.8 µM (active); in test [3], 14.8 µM (active). The Potency result in test [4] and in test [5] was “inactive” in each case. The Z-AUC in test [6] is -0.499 (inactive); in test [6] (setting [7]) it was -0.528; in test [6] (measured here: PEO4 Z-AUC) it was -0.372.
Turning to `CN(C)CCNC(=O)NC[C@H]1CC[C@@H]2[C@H](O1)c1cc(C(F)(F)F)ccc1N[C@H]2c1ccccc1`, the Potency entry in test [1], in test [4] and in test [5] was “inactive” throughout. The Potency was 0.263 µM (active) in test [2] and 0.417 µM (active) in test [3]. The results for the Z-AUC in test [6], in test [6] (setting [7]) and in test [6] (measured here: PEO4 Z-AUC) were -0.264 (inactive), -0.891 and -1.1, respectively.
As for `CSC[C@H]1CN(Cc2c[nH]c3c(N)ncnc23)C[C@@H]1O`, the Potency entry in test [1], in test [2], in test [3], in test [4] and in test [5] was “inactive” in each case. In addition, the Z-AUC in test [6] was 1.09 (inactive); in test [6] (setting [7]), 0.706; in test [6] (measured here: PEO4 Z-AUC), 1.05.
Regarding `O=C1NC(=O)[C@@H](c2cn3c4c(cccc24)CCC3)[C@@H]1c1c[nH]c2ccccc12`, the Potency result in test [1], in test [4] and in test [5] was “inactive” throughout. The Potency in test [2] is 1.32 µM (active); in test [3] it was 1.05 µM (active). Besides, the Z-AUC is 0.925 (inactive) in test [6], 0.797 in test [6] (setting [7]) and 0.765 in test [6] (measured here: PEO4 Z-AUC).
As to `O=C(Nc1cnn2ccc(N3CCC[C@@H]3c3cc(F)ccc3F)nc12)N1CC[C@H](O)C1`, the Potency result in test [1], in test [2], in test [3], in test [4] and in test [5] was “inactive” each time. Also, the Z-AUC in test [6] is 1.28 (inactive); in test [6] (setting [7]), 1.7; in test [6] (measured here: PEO4 Z-AUC) it was 1.78.
Take `O=C([O-])C[O-].[Pt+2]`: the Potency result in test [1], in test [2], in test [3], in test [4] and in test [5] was “inactive” in each case. Further, the Z-AUC in test [6] is 1.62 (inactive); in test [6] (setting [7]), 1.67; in test [6] (measured here: PEO4 Z-AUC) it was 1.5.
`[2H]c1nc(C)nc([2H])c1-c1cc(NC[C@@H](C)c2cccc3c(C(=O)NC)ccnc23)ncn1`: the Potency entry in test [1], in test [2], in test [3], in test [4] and in test [5] was “inactive” in each case. Further, the Z-AUC in test [6] is 1.38 (inactive); in test [6] (setting [7]), 1.26; in test [6] (measured here: PEO4 Z-AUC) it was 1.18.
As to `OC[C@H]1O[C@@H](S[C@@H]2O[C@H](CO)[C@H](O)[C@H](n3cc(-c4cccc(F)c4)nn3)[C@H]2O)[C@H](O)[C@@H](n2cc(-c3cccc(F)c3)nn2)[C@H]1O`, the Potency entry in test [1], in test [2], in test [3], in test [4] and in test [5] was “inactive” throughout. The Z-AUC in test [6] was -0.122 (inactive); in test [6] (setting [7]) it was 0.00215; in test [6] (measured here: PEO4 Z-AUC), 0.252.
Consider `CC(C)(O)CNc1ncc(-c2ccnc(Nc3ccncc3)n2)c(CC2CC2)n1`, for which the Potency in test [1] is 16.5 µM (active); in test [2], 4.17 µM (active); in test [3], 3.72 µM (active). Also, the Potency entry in test [4] and in test [5] was “inactive” each time. Moreover, the Z-AUC in test [6] was -0.109 (inactive); in test [6] (setting [7]), -0.212; in test [6] (measured here: PEO4 Z-AUC) it was 0.228.
On to `CNC(=O)Cn1cc(-c2ccc3c(c2)C(F)CC32NC(=O)N(CC(=O)N(Cc3ccc(F)cc3)C(C)C(F)(F)F)C2=O)cn1` (configuration not stated), for which the Potency entry in test [1], in test [4] and in test [5] was “inactive” in each case. The Potency in test [2] was 0.0833 µM (active); in test [3], 0.132 µM (active). The Z-AUC in test [6] is 0.772 (inactive); in test [6] (setting [7]), 0.67; in test [6] (measured here: PEO4 Z-AUC) it was 0.562.
On to `CCN(CC)CCCC[C@H](NC(=O)[C@H](CC(C)C)NC(=O)[C@H](C)NC(=O)[C@H](Cc1ccccc1)NC(=O)c1ccc(C(C)(C)C)cc1)C(=O)N[C@@H](CO)C(=O)OC` ({Benzoyl(4-tBu)}-FAL[Lys(Et2)]S-OMe), for which the Potency entry in test [1], in test [2], in test [3], in test [4] and in test [5] was “inactive” each time. Besides, the values for the Z-AUC in test [6], in test [6] (setting [7]) and in test [6] (measured here: PEO4 Z-AUC) were -0.334 (inactive), 0.227 and -0.0734, respectively.
As for `CC1(N)CCN(c2cccnc2NC(=O)c2nc(-c3ncccc3C(F)(F)F)cnc2N)CC1`, the Potency result in test [1], in test [4] and in test [5] was “inactive” throughout. Moreover, the Potency in test [2] is 16.6 µM (active); in test [3], 20.9 µM (active). Further, the figures for the Z-AUC in test [6], in test [6] (setting [7]) and in test [6] (measured here: PEO4 Z-AUC) were 0.421 (inactive), -0.000608 and 0.765, respectively.
As for `Nc1nc(-c2nn(Cc3ccccc3F)c3ncccc23)ncc1C1CC1`, the Potency entry in test [1], in test [4] and in test [5] was “inactive” in each case. Besides, the Potency in test [2] and in test [3] was 1.18 µM (active) each time. Also, the Z-AUC was 1.67 (inactive) in test [6], 0.865 in test [6] (setting [7]) and 1.09 in test [6] (measured here: PEO4 Z-AUC).
Consider `C=CCN1C[C@H](C(=O)N(CCCN(C)C)C(=O)NCC)CC2c3cccc4[nH]cc(c34)C[C@H]21` (some centres not stated), for which the Potency entry in test [1], in test [2], in test [3], in test [4] and in test [5] was “inactive” in each case. The figures for the Z-AUC in test [6], in test [6] (setting [7]) and in test [6] (measured here: PEO4 Z-AUC) were -0.809 (inactive), -0.35 and -0.259, respectively.
For the compound `CCc1cc2c(c(OCC(F)(F)F)c(C(=O)NC3CCN(C(=O)CO)CC3)n2C)c(=O)n1CC(=O)c1ccccc1`, the Potency entry in test [1], in test [2], in test [3], in test [4] and in test [5] was “inactive” throughout. The results for the Z-AUC in test [6], in test [6] (setting [7]) and in test [6] (measured here: PEO4 Z-AUC) were -1.12 (inactive), -0.345 and 0.581, respectively.
